Screening results (PubChem)
Compounds with a hit are over-represented: about 2.8% of the library has one in this group of screens.
HEK293 viab: counter-screen for SNCA expression inhibitors: cell viability. Potency, µM (titrated, usually from 57.1 µM), for inactives: at the highest dose activity change, negative = cytotoxicity, hits mostly cytotoxic. 150,000 tested, 0.12% active. AID 1671193. HEK-293-SNCA-luc viability, GF-AFC fluorescence, 24 h;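 also: potency is read from the fitted curve at half-maximal effect; 0% = DMSO-treated cells and -100% = medium-only wells without cells; nearly all actives have a fitted effect of over 30% in size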
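HEK-293-SNCA-luc cells (1500/well) plated 24 h, then exposed 24 h to a dilution series; GF-AFC added 30 min at 37C, fluorescence 405/540 nm; normalised to medium-only and DMSO wells, Hill fit.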
SNCA expr inhib: inhibitors of alpha-synuclein (SNCA) gene expression; HEK-293 SNCA-luciferase knock-in, luminescence, 24 h; Potency, µM (series often up to 57.2 µM), without a hit: at the top dose activity change, negative = inhibition, hits mostly inhibitors; 140,000 tested, 0.17% active;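 also: potency is read from the fitted curve at half-maximal effect; plate controls were DMSO cells for no effect and cell-free wells for full effect; nearly all actives have a fitted effect of over 45% in size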
IP6K1 inh: inhibitors of human IP6K1; IP6K1 kinase, ADP-Glo luminescence, 2 h; hits give low values; AID 1645851; activity change, % (series mostly up to about 58 µM); 140,000 tested, 0.81% active; in the data active = activity change below about -25%; also: % is scaled to controls: 0 for no effect and ±100 for the full control effect
Target sequence (Q92551 whole entry, looked up): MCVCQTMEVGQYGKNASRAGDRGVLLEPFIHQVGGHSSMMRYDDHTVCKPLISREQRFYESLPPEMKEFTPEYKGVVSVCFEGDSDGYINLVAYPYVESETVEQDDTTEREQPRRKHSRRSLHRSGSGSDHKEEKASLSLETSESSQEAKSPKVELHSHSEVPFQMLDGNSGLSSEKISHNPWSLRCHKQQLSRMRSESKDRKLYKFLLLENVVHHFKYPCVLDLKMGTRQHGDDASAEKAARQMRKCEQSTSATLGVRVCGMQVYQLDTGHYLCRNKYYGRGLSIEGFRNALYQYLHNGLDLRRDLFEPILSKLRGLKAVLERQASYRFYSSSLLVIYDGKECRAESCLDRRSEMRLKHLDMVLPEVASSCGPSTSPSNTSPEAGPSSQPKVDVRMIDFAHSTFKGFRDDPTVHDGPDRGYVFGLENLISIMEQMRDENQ
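ADP-Glo luminescence measures ADP made by human IP6K1 during a 2 h RT reaction with ATP/IP6 (mix at 1.3 mM/130 uM); top library doses 57.5 and 19.1 uM final.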
KDM5B inh: KDM5B demethylase inhibition; Q9UGL1; KDM5B demethylase, FDH-coupled NADH fluorescence (FDH is formaldehyde dehydrogenase); Potency, µM (series often up to 57.7 µM), actives largely listed as inhibitors; 220,000 tested, 2.6% active; also: potency is read from the fitted curve at half-maximal effect; 0% is about no effect; nearly all actives have a fitted effect of over 70% in size
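Coupled FDH/NAD⁺ fluorescence readout. KDM5BΔAP 200 nM final; compound titration, 10 min RT preincubation; substrate mix 12.5 µM H3K4me3, 25 µM 2-OG, 50 µM Fe(II), 100 µM ascorbate, 0.25 mM NAD⁺, 0.25 U/mL FDH; ΔRFU over 30 min.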
* = called active by the depositor; [ ] = remark or other dose. Unless noted, calls follow the shape of the dose curve; as a rule, active = well fitted curve in the direction sought with a large enough effect; inconclusive = small, poorly fitted or top-dose-only effect, or another doubt; inactive = no such curve, though single readings can be large; an effect the other way counts as inactive or inconclusive.

How did CCc1nc2c(c(-c3ccc(O)cc3)n1)CCN(C(=O)Cc1ccccn1)CC2 do in these assays?
HEK293 viab: -0.6%; SNCA expr inhib: -2.1%; IP6K1 inh: 14.9

How did c1ccc(CN2CCC[C@H]2c2nc(-c3ccc(N4CCOCC4)nc3)no2)cc1 do in these assays?
HEK293 viab: -8.5%[87.6 µM]; SNCA expr inhib: 4.8%[87.6 µM]; IP6K1 inh: 1.1; KDM5B inh: 31.6µM*

How did COc1cc2c(cc1OC)C(C[C@H]1CN(C(=O)c3ccco3)CC[C@H]1CC(=O)O)=NCC2 do in these assays?
HEK293 viab: 21.9%; SNCA expr inhib: 11.3%; IP6K1 inh: 21.5; KDM5B inh: 28.2µM*

Results for Cc1noc(C)c1-c1cc2c(cc(C)n2CCN(C)C)c(Nc2ccncn2)n1 ?
HEK293 viab: 4.0%[87.6 µM]; SNCA expr inhib: -5.3%[87.6 µM]; IP6K1 inh: -14.2; KDM5B inh: 31.6µM*

How did Cc1cccc(CSc2nnc(CCCCCN)o2)c1 do in these assays?
HEK293 viab: 6.8%; SNCA expr inhib: 14.1µM*; IP6K1 inh: -17.8; KDM5B inh: inactive

Results for O=C(c1ccccc1OCC1CCCN(C(=O)C2CCCC2)C1)N1CCOCC1 (configuration not stated) ?
HEK293 viab: -15.8%; SNCA expr inhib: -5.3%; IP6K1 inh: 26.8

Results for O=C(Nc1ccc(Cl)cc1)c1nc2c(o1)CCN(Cc1ccc(F)cc1F)CC2 ?
HEK293 viab: inconclusive; SNCA expr inhib: inconclusive; IP6K1 inh: 11.1; KDM5B inh: 28.2µM*

What do the screens show for `COC(=O)N1CCC(C(=O)N2CCCC2c2nc3ccncc3[nH]2)CC1` (configuration not stated)?
HEK293 viab: 1.4%; SNCA expr inhib: -9.0%; IP6K1 inh: 8.8

What do the screens show for `CNC(=O)c1cnn2cc(C)ccc12`?
HEK293 viab: 6.2%[87.6 µM]; SNCA expr inhib: 19.6%[87.6 µM]; IP6K1 inh: -3.7; KDM5B inh: 31.6µM*

What do the screens show for `Cc1ccc(C)c([S+](=O)([O-])c2nnn3c2nc(NCc2ccncc2)c2ccccc23)c1`?
HEK293 viab: -20.1%; SNCA expr inhib: -6.5%; IP6K1 inh: 2.6; KDM5B inh: 89.1µM*

How did NCCCN1C(=O)CC[C@H]2CN(C(=O)c3cnn4ccccc34)CC[C@H]21 do in these assays?
HEK293 viab: -16.4%; SNCA expr inhib: inconclusive; IP6K1 inh: 9.2; KDM5B inh: 22.4µM*

Results for Cc1cccc(OCC(=O)N2CCC3(CC2)CN(c2ncccn2)CC3CO)c1 (configuration not stated) ?
HEK293 viab: 9.8%; SNCA expr inhib: 8.5%; IP6K1 inh: -4.8; KDM5B inh: 20µM*

Results for COc1ccc(CCn2c(Br)nc3c(=O)n(C)c(=O)n(C)c32)cc1 ?
KDM5B inh: inactive

What do the screens show for `C=CC[C@H]1CC(C)=C[C@H](CC=C)N1Cc1ccc(CN(C)S(C)(=O)=O)o1`?
HEK293 viab: 6.0%; SNCA expr inhib: 2.3%; IP6K1 inh: 2.6; KDM5B inh: 14.1µM*

What do the screens show for `CCOc1ccccc1-c1nc(-c2nnn3c2COC(c2ccc(OC)cc2)C3)no1` (configuration not stated)?
HEK293 viab: 23.4%; SNCA expr inhib: 10.5%; IP6K1 inh: -4.9; KDM5B inh: 28.2µM*

What do the screens show for `COc1ccc(C)cc1Nc1nc(N)c(C(=O)c2cccc(Br)c2)s1`?
KDM5B inh: inactive

How did Cc1noc([C@@H]2CN(Cc3ccncc3)C[C@H]2CO)n1 do in these assays?
HEK293 viab: 2.7%; SNCA expr inhib: -0.8%; IP6K1 inh: -12.5; KDM5B inh: 28.2µM*

How did N#Cc1cccc(-c2ccnc(N[C@H]3CO[C@H]4[C@@H]3OC[C@@H]4NC(=O)N3CCOCC3)n2)c1 do in these assays?
HEK293 viab: 7.9%; SNCA expr inhib: -17.0%; IP6K1 inh: -5.9; KDM5B inh: 31.6µM*

What do the screens show for `COC(=O)[C@@H]1Cc2c([nH]c3ccccc23)[C@H]2C[C@@H](N3CCOCC3)C[C@@H](c3ccc(F)cc3)N21`?
HEK293 viab: 1.2%; SNCA expr inhib: 16.3%; IP6K1 inh: -14.3; KDM5B inh: 12.6µM*

What do the screens show for `CCOc1ccc(C2Cn3nnc(-c4nc(-c5ccccc5OCC)no4)c3CO2)cc1` (configuration not stated)?
HEK293 viab: 1.6%; SNCA expr inhib: -28.2%; IP6K1 inh: -1.6; KDM5B inh: 25.1µM*
